# Active and inactive are the calls of the source. How the source made its calls: active means hit-call score of the fitted dose curve at least 0.9, where 1 is the maximum; inactive means score below 0.9.
# Read-out: Tissue plasminogen activator (tPA), PLAT (gene 5327)
# Experiment: BSK_BE3C_tPA: BioMAP Diversity Plus: BE3C Assay for Tissue plasminogen activator (tPA) Biomarker Activity (AID 2283041)
# Conditions: primary human bronchial epithelial cells; actives raise or lower the signal
# Description: BSK_BE3C is a cell-based, multiplexed-readout assay that uses bronchial epithelial cell, a human lung primary cell, with measurements taken at 24 hours after chemical dosing in a 96-well plate.BSK_BE3C_tPA is an assay component measured in the BSK_BE3C assay. It measures tPA antibody related to regulation of gene expression using ELISA technology.Data from the assay component BSK_BE3C_tPA was analyzed into 1 assay endpoint. This assay endpoint, BSK_BE3C_tPA, was analyzed with bidirectional fitting relative to DMSO as the negative control and baseline of activity. Using a type of binding reporter, gain or loss-of-signal activity can be used to understand changes in the signaling as they relate to the gene PLAT. Furthermore, this assay endpoint can be referred to as a primary readout, because this assay has produced multiple assay endpoints where this one serves a signaling function. To generalize the intended target to other relatable targets, this assay endpoint is annotated to the protease intended target family, where the subfamily is serine protease.
# The levels of cell surface (or secreted, indicated by the prefix "s") biomarker endpoints were measured by ELISA. Overt cytotoxicity to cells in confluent adherent cultures (all systems other than the BT system) was assessed by measuring total protein levels using sulforhodamine B (SRB) staining in parallel cultures at the time of biomarker measurements, indicated as SRB endpoints. For proliferation assays for adherent cell types, individual cell types are cultured at sub-confluence and relative cell numbers quantified by SRB staining at time points optimized for each system (48 h: 3C and CASM3C systems; 72 h: BT and HDF3CGF systems; 96 h: SAg system). SRB was performed by staining cells with 0.1% SRB after fixation with 10% TCA and reading wells at 560 nm.Viability and proliferation of PBMC (T cells) was quantified by Alamar Blue reduction for the SAg and BT systems. For PBMC viability (referred to as PBMC Cytotoxicity within the assay endpoint names), cells were plated (75,000/well in a 96-well plate) and then chemical samples added for 1 h before addition of activators, SEB and TSST-1 (20 ng/mL final concentration each). Cells were incubated for 90 h. Then, Alamar Blue (20 uL/well) (Invitrogen, Cat DAL1100) was added for 6 h, and the plates were read with a fluorescence microplate reader at 546/580 nm (excitation/emission). For PBMC proliferation, cells were plated and activated as above but incubated for only 16 h prior to addition of Alamar Blue. Plates were read after 6 h.
Compound,outcome,AC50
O=C(CCl)NCO,inactive,–
OC(Cc1ccccc1Cl)(Cn1cncn1)C1(Cl)CC1 (stereo not given),inactive,–
CCCCN(CCCC)C(=S)[S-].CCCCN(CCCC)C(=S)[S-].[Ni+2],inactive,–
CCOC(=O)CC(=O)CCl,–,3.97 µM (active)
CC(C)(C)c1cc([N+](=O)[O-])cc(C(C)(C)C)c1O,inactive,–
CCOP(=O)(OCC)SCCSCC,inactive,–
[Cl][Sn]([c]1ccccc1)([c]1ccccc1)[c]1ccccc1,–,0.0792 µM (active)
Cc1c([N+](=O)[O-])c(C)c([N+](=O)[O-])c(C(C)(C)C)c1[N+](=O)[O-],inactive,–
O=C(O)COc1cc(Cl)c(Cl)cc1Cl,inactive,–
Cc1cc(C(C)(C)c2ccc(O)c(C)c2)ccc1O,–,15.2 µM (active)
O=C(Cc1ccccc1)OCCc1ccccc1,inactive,–
Clc1cccc(Cl)c1Cl,inactive,–
CCCCCCCCCCCCc1cccc(S(=O)(=O)O)c1,–,3.92 µM (active)
Clc1cccc(Cl)c1,inactive,–
Cc1ccccc1OP(=O)(Oc1ccccc1C)Oc1ccccc1C,–,7.43 µM (active)
Oc1c(Br)cc(Br)cc1Br,inactive,–
c1ccc2sc(SNC3CCCCC3)nc2c1,inactive,–
Nc1c(Oc2ccccc2)cc(O)c2c1C(=O)c1ccccc1C2=O,inactive,–
O=C1C=CC(=O)c2ccccc21,–,3.27 µM (active)
O=[N+]([O-])c1ccc(Nc2ccccc2)cc1,inactive,–

Compound,outcome,AC50
c1ccc(-c2cccc(-c3ccccc3)c2)cc1,–,6.98 µM (active)
Cc1cc(Cl)ccc1N,inactive,–
COCC(=O)N(c1c(C)cccc1C)[C@H](C)C(=O)OC,inactive,–
CCCCCCCCCCCCN(C)C,inactive,–
O=S(=O)(C(Cl)(Cl)Cl)C(Cl)(Cl)Cl,–,4.81 µM (active)
N#CCCC(Br)(C#N)CBr (stereo not given),–,9.86 µM (active)
Cc1ccccc1OP(=O)(Oc1ccccc1)Oc1ccccc1,inactive,–
COc1ccccc1N,inactive,–
O=C(N[C@H]1CN2CCC1CC2)c1ccc2c(c1)OCCO2,inactive,–
CC(C)(C)c1ccccc1O,inactive,–
Oc1c(Cl)cc(Cl)cc1Cl,inactive,–
C=CC(Cl)CCl (stereo not given),inactive,–
Oc1cccc(-c2ccccc2)c1,inactive,–
CCOP(=S)(OCC)OP(=S)(OCC)OCC,inactive,–
CC(C)=CC1C(C(=O)OCc2cccc(Oc3ccccc3)c2)C1(C)C (stereo not given),–,9.82 µM (active)
C#CCOC(=O)/C=C(C)/C=C/CC(C)CCCC(C)C (stereo not given),inactive,–
O=S(=O)(c1ccc(Cl)cc1)c1cc(Cl)c(Cl)cc1Cl,inactive,–
CCOC(=O)CCN(SN(C)C(=O)Oc1cccc2c1OC(C)(C)C2)C(C)C,inactive,–
O=C(O)C1(c2ccc3c(c2)OC[C@H](Cc2ccc(-c4ccccc4)cc2)[C@H]3O)CCCC1,–,4.2 µM (active)
CCC(C)(C#N)N=NC(C)(C#N)CC (stereo not given),inactive,–

# Reference: PubChem BioAssay (EPA / NIEHS)
